# Bioassay records deposited in PubChem by National Center for Advancing Translational Sciences (NCATS).
# A selection: hits, their analogues and other compounds. The true share with any hit is near 5.8%.
# KB-3-1 cytotox: qHTS assay for MDR1-selective chemotherapeutics: Primary screen using the parental adenocarcinoma cell KB-3-1 | KB-3-1 viability, CellTiter-Glo ATP luminescence, 72 h | Potency, µM (series often up to 46.1 µM), hits mostly cytotoxic | 400,000 tested, 1.4% active | AID 1347075, 2019; further: on the % scale 0 is the no-effect control and ±100 the full control effect; nearly all actives have a fitted effect of over 60% in size
#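 Screening of KB-3-1 cells (DMEM, 10% FBS, phenol-red free) ran from lowest to highest compound concentration; after 72 h at 37 °C viability was read luminescently and curves fitted.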
# SW480 rerep: A quantitative high throughput screen for small molecules that induce DNA re-replication in SW480 colon adenocarcinoma cells. 340,000 tested, 1.8% active. Potency, µM (series often up to 46.1 µM), without a hit: top-dose re-replication activation, hits mostly activators. SW480 DNA re-replication, Hoechst DNA content imaging, 48 h; further: % of control where 0% means no effect; nearly all actives have a fitted effect of over 55% in size
#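 Image-based DNA-content assay: after two days of treatment, nuclei were labelled with the DNA dye Hoechst and imaged, and hits were compounds raising the count of nuclei showing high fluorescence intensity.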
# MCF10A rereplic: A quantitative high throughput screen for small molecules that induce DNA re-replication in MCF 10a normal breast cells. MCF 10A DNA re-replication, Hoechst nuclear intensity, 48 h. Potency, µM (doses to about 46.1 µM), without a hit: top-dose activity, positive = re-replication, hits mostly activators. 350,000 tested, 2.9% active. AID 624296, 2012; further: % of control where 0% means no effect; nearly all actives have a fitted effect of over 50% in size
# KB-V1 MDR tox: qHTS assay for MDR1-selective chemotherapeutics: Primary screen using the drug-selected MDR subline cells KB-V1 | KB-V1 MDR cells viability, CellTiter-Glo, 72 h | Potency, µM (highest dose often 46.1 µM), most hits filed as cytotoxic | 400,000 tested, 3.4% active; further: on the % scale 0 is the no-effect control and ±100 the full control effect; nearly all actives have a fitted effect of over 60% in size
#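 In this primary screen, KB-V1 cells overexpressing P-gp are incubated with library compounds (lowest to highest concentration) for 72 h at 37 degrees C before a luminescent ATP viability read.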
# PINK1 modulator: A Quantitative High throughput Screen to Identify Chemical Modulators of PINK1 Expression; 410,000 tested, 0.2% active; Potency, µM (series often up to 76.6 µM), inactives show at the top dose activation (PINK1 increase), usual class: activators; AID 624263, 2012; PINK1 immunofluorescence, high-content cytometry, 24 h; active means well fitted activation curve with a large enough effect; inconclusive means small, poorly fitted or top-dose-only effect; cell line not stated here; further: % of control where 0% means no effect; nearly all actives have a fitted effect of over 65% in size
#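 Fluorescence from anti-PINK1 antibody, together with nuclear and cell stains, was scanned on a laser-scanning cytometer. Before staining, stable-line cells were incubated 24 hours with compounds at 5 concentrations; primary antibody 12 h at 10 degrees C.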
# 12-LOX inh: Primary qHTS assay for inhibitors of human arachidonate 12S-lipoxygenase (ALOX12): Round 2. purified 12hLO, xylenol orange hydroperoxide absorbance. Polyunsaturated fatty acid lipoxygenase ALOX12 (Homo sapiens), P18054. Potency, µM (highest dose often 108 µM), inactives show top-dose activity change, negative = inhibition, usual class: inhibitors. AID 1671190, 2021. 580,000 tested, 1.1% active; further: on the % scale 0 is the no-effect control and ±100 the full control effect
# Target sequence (P18054 whole entry, looked up): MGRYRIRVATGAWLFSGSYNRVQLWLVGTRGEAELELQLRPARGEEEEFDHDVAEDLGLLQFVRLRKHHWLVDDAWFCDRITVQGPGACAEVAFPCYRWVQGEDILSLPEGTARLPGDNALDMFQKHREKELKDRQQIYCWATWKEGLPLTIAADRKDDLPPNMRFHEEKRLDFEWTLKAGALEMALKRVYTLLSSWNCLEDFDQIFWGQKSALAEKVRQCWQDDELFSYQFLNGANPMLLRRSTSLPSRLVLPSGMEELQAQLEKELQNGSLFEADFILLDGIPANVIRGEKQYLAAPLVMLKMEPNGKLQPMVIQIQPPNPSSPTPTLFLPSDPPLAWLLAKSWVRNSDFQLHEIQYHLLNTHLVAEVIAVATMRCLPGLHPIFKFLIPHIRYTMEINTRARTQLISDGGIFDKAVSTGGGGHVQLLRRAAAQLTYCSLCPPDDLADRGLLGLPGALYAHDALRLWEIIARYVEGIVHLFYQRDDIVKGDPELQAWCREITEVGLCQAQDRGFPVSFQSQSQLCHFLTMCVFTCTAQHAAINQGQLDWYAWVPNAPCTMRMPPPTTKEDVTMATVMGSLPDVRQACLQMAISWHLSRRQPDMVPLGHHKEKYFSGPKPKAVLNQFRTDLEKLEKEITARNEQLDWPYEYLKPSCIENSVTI
#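 Hydroperoxide product was detected by ferrous iron/xylenol orange as the 573 to 405 nm absorbance ratio. Arachidonic acid at 40 uM (final) was turned over for 30 min at room temperature by 150 nM human 12hLO, pH 7.0 Hepes buffer, after 15 min compound preincubation.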
# * hit, by the source's call; i = inactive; ? = inconclusive; . = no result given; ! = not confirmed by another sample; [ ] = another dose, or the depositor's remark. Unless noted, the call rests on the fitted dose curve; in most records, active means well fitted curve in the direction sought with a large enough effect; inconclusive means small, poorly fitted or top-dose-only effect, or another doubt; inactive means no such curve, though single readings can be large; an effect the other way counts as inactive or inconclusive. Potency means the concentration at half of the fitted maximal effect.
SMILES,KB-3-1 cytotox,SW480 rerep,MCF10A rereplic,KB-V1 MDR tox,PINK1 modulator,12-LOX inh
COC(=O)Cn1c(=NC(=O)c2nc3ccccc3s2)sc2cc(S(N)(=O)=O)ccc21,?,-11.7%,?,i,-1.1%,-12.2%
CO/N=C/c1ccc(Sc2ccc(C)cc2)c([N+](=O)[O-])c1,i,-2.9%,?,i,7.5%,151.9%
O=C(OCn1ncc(Cl)c(Cl)c1=O)c1cccc(C(F)(F)F)c1,4.61µM*,5.8µM*,5.8µM*,?,-4.4%,.
COc1nc(N)c(C#N)c(-c2ccc(N(C)CCC#N)cc2)c1C#N,i,15.1%,18.4µM*,?,1.7%,?
CCOC(=O)c1c(Nc2ccc(C)cc2)nnc(-c2ccccc2)c1-c1ccccc1,i,.,.,23.1µM*,-0.8%,-19.1%
Cn1c(=O)[nH]c(=O)c2c1nc(NCc1ccccc1)n2CCCc1ccccc1,i,-2.8%,1.7%,11.6µM*,2.8%,10.2%
O=C(CCl)N(CCc1ccccc1)CCc1ccccc1,?,4.11µM*,23.1µM*,?,-1.1%,?
ON=C1c2ccccc2-c2ccc(Br)cc21,i,-4.8%,?,i,-0.3%,-6.9%
CCOc1ccc(C(=O)COC(=O)Cn2cnc3ccccc3c2=O)cc1,.,.,.,.,.,10.1%
Cc1nc2ccccc2c(=O)n1/N=C/c1ccccn1,i,?,?,i,-5.4%[38.3 µM],0.3%
CC(=O)c1ccc2c(c1)N(CCCN1CCN(CCO)CC1)c1ccccc1S2,.,?,20.0%,.,.,.
Cc1ccc(OCC(=O)NNC(=O)c2ccoc2C)c(Br)c1,i,0.0%,-6.3%,i,-0.2%,0.5%
Cc1nc2ccc(S(=O)(=O)Nc3ccccc3C)cc2s1,?,?,?,18.4µM*,5.5%[38.3 µM],17.3%
c1ccc(Nc2nc(-c3cccnc3)nc3ccccc23)cc1,.,.,.,.,0.2%,?
CCNC(=S)NN=C1c2ccccc2-c2ccccc21,i,9.7%,4.2%,?,1.8%,35.5µM*
Cc1cc(Nc2cccc(F)c2)nc(NCc2ccccc2)n1,?,?,?,8.2µM*,-1.2%,?
CCN(CC)CCOc1ccc(-c2nc3cc(Cl)ccc3s2)cc1,.,18.8µM*,23.7µM*,.,.,.
Nc1ccc(-c2nc3c(ccc4ccccc43)[nH]2)cc1,i,0.9%,23.1µM*,i,-0.4%,0.0%
COc1ccccc1C(=O)NCC(c1cccs1)N1CCc2ccccc21 (configuration not stated),?,13.6%,18.4µM*,?,1.0%,-6.3%
